We go through 40 sequences from the supplement of paper PMC6555819.

The subject of this experiment is VDR:RXRa (NR concentration 270 nM, RXRa partner concentration 90 nM). The experiment can be described thus: PBM binding z-score (relative to random genomic background probes); higher = stronger binding; sequences stand for … in GC…GCGATTGACAGCGTAGAATGAAGG
The method, then:
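Protein-binding microarray (Agilent 4x180K custom design, double-stranded 60-nt probes: 5' GC cap, 34-nt variable region, 24-nt constant primer region; full probe sequence given). Purified or IVT nuclear receptor:RXRα heterodimers (3:1 NR:RXRα, mostly 270:90 nM) or homodimers were incubated for 1 h in PBS with 2% milk and no ligand, then detected with Alexa488 antibodies. Fluorescence from o1-orientation probes (~5 replicates averaged) was converted to z-scores against 500 random hg19 background probes. Variable regions are seed direct-repeat (DR0–DR5) sites, all their single-nucleotide variants and half-site ablations.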
On to CGAACTAGGTCAAAGGAAAGTGAAAGGCGACGTA, for which the PBM binding z-score is 0.89.
CTATGGAGGTTAAGGGGGTCATTCAGTTTGAAAG: the PBM binding z-score came to 8.03.
The same measure for ATACCAAGGTGATCGTGAGTTCGTTGATACTAAC: 4.08; for ATATGTAGGTGAAGGGTCATTCAGGTTGGTTCGC: 5.46.
Consider CCTACTGGGCCACGAAAGGTCCTTGATTCAGTGA, for which the PBM binding z-score is -0.615.
The same measure for CAACCTAGGTCACGAAAGGTCAAAGTCGAATGAC: 7.15; for CGAACTAGGTCACCAGTACAGTGAAGAGGTTGGA: 2.27; for CCGAGTAGGTTACGAGGGGGCAATCAGTGCGAAT: 4.72.
Regarding GATACAAGGTCAGCTAGAGGCCAGAGTATGGAAA, the PBM binding z-score is 3.19.
The same measure for CCTCGGAGGACACCAGGAGGTCAGAGCTGCCAGA: 1.99; for GATACAGGGTCAGCTAGAGGGCAGAGTATGGAAA: 4.22.
The same measure for CGAACTAGGACAAAGGACAGTGAAAGGCGACGTA: -0.353; for CCTACTGGGCCAAGGTCTTTGATCAGTCAAAGCA: -0.509; for CGAACTAGGTCCTTGACAGGACAGTGAATAGTAA: -0.351.
As for TCATATAGGTTAAGGTGAAAGTCGAACGATATGA, the figure is 0.985.
On to CGAACTAGGTCACCACGACAGTGAAGAGGTTGGA, for which the PBM binding z-score worked out at 2.04.
The same measure for ACTAGTTGGTCAGCTGAGGTCACACAAAATTCGG: 4.79; for CGAACTAGGTCAGAACAGGACATTGAAGGATGAT: 1.59; for ATCGAAAAGTCGAAGGTGAGTATACCCACCCGAA: -0.47.
As to GGAACGAGGGCAAAGGTGATAGCATCTGTCGACG, the PBM binding z-score is 1.92.
The same measure for CGTCCAAGGTCAACAGGTCAGTGAAAGCGACGTG: 5.16; for AGAATGGGGTTAAGATCAGGGAAACAGAATACAT: 2.91; for GCTGCTAGGTCGACTGATGGTCAGCTAAAGCTCG: -0.493.
Sequence ATATGTAGGTTACATGCGGGTCATTCAGGCTATG gave a PBM binding z-score of 3.78.
ACTAGCAGGCCAAAGGTCACTCAAGATTAGTCCG yielded a PBM binding z-score of 4.05.
As for GATACAGGGTCAACTAGAGGCCAGAGTATGGAAA, the figure is 4.98; as for TCGAGTAGGTTACGGGGACATTCAGGGATGAAGA, 1.27.
The same measure for CGAACTATGTCAAAGGACAGTGAAAGGCGACGTA: -0.0394; for CGAACTAGGTCACCAGGACAGTAAAGAGGTTGGA: 2.05; for TCAGATAGGTAAAGGTGAAAGTCGAACGATATGA: 0.979.
As for CATACAGGGTCCGCTAGGCCAGAGTAGGGACGGC, the figure is -0.537.
Consider CACACTAGGTCAAAGGTCAAAGTCGAGCCAACCA, for which the PBM binding z-score was found to be 6.85.
TCTAGTTGGTCACGGAGGTCACACGCGACGGGTA yielded a PBM binding z-score of 5.87.
The same measure for ATATGTAGGTTAGGGTCATTCATAAAGTAGGGAA: 4.67.
As for CGTCAAAGTTAAAGGTAACGTAACAGAAAGCAGC, the figure is 0.291.
The same measure for GATAAAGGGTCAGCTAGAGGCCAGAGTATGGAAA: 3.73; for CGAACTTGGTCACCAGGACAGTGAAGAGGTTGGA: 0.809; for TGTCAGAGTTCAAAGGTAACGTAAGTATCCACAC: 5.75.
GTACCAAGGTGAATAGGTCGTTGATGAGTAGGCG had a PBM binding z-score of 0.95.
The same measure for ATAAGTAGGTTAGGGTCATTCAGAAAGTAGGGAA: 4.88.
